# Measured values published in the supplement of paper PMC9135407.
# “And” between values parts separate entries of the source, which are not always exact repeats. Identical values can stand only once. Counter-ions that a name gives are not always drawn. Out of some 5,800 compounds screened, about 620 (11%) showed activity. The full list was thinned out, with actives kept by preference. Values without a mark were called inactive.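 Rule for the calls: active = score above a cut-off or among the top three wells of a plate; in these data no inactive exceeds 0.85.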
# Test system: primary human hepatic stellate cells (donor 1)
# Assay: scaled lipid accumulation score (0 = DMSO-like, 1 = nortriptyline-like); higher = stronger HSC inactivation (lipid re-accumulation), active = hit call of the paper
# Details: 48 h
# [1] = library stock concentration: 3.33 mM
# [2] = library stock concentration: 10 mM
# [3] = library stock concentration: 1 mM
compound,measurement,setting,value
O=C1Cc2c([nH]c3ccc(Br)cc23)-c2ncccc2N1 [1-Azakenpaullone],scaled lipid accumulation score,[1],0.405
same,scaled lipid accumulation score,[2],0.808
CCCCCCCCCCCCCCCCOCC(COP(=O)([O-])OCC[N+](C)(C)C)OC (stereo not given) [1-Hexadecyl-2-methylglycero-3 PC],scaled lipid accumulation score,[3],0.043
COc1cc(C[C@@H](CO)[C@H](CO)Cc2ccc(O)c(OC)c2)ccc1O,scaled lipid accumulation score,[2],0.022
NC[C@@H]1O[C@H](c2ccccc2)Cc2c1ccc(O)c2O,scaled lipid accumulation score,[2],≤ 0
NC[C@H]1c(c2C[C@@H]([C@]3(C4)CC(CC45)CC(C5)C3)O1)ccc(O)c2O.Cl,scaled lipid accumulation score,[2],1.19 (active)
NC[C@@H]1O[C@H](C23CC4CC(CC(C4)C2)C3)Cc2c1ccc(O)c2O,scaled lipid accumulation score,[2],0.438
COc1ccc(C2CC(=O)c3c(O)cc(OC4OC(COC5OC(C)C(O)C(O)C5O)C(O)C(O)C4O)cc3O2)cc1OC (stereo not given) [Methyl-Hesperidin],scaled lipid accumulation score,[1],≤ 0
same,scaled lipid accumulation score,[2],≤ 0
CCCCC/C=C\C/C=C\C/C=C\C/C=C\CCCC(=O)OC(COCCCCCCCCCCCCCCCC)COP(=O)([O-])OCC[N+](C)(C)C (stereo not given) [Arachidonoyl PAF C-16],scaled lipid accumulation score,[3],≤ 0
CC1CCN(CCCC(=O)c2ccc(F)cc2)CC1,scaled lipid accumulation score,[2],≤ 0
CC1CCN(CCCC(=O)c2ccc(F)cc2)CC1 [Melperone hydrochloride],scaled lipid accumulation score,[2],0.058
"Cl.O[Si](CCCN1CCCCC1)(c1ccc(F)cc1)C1CCCCC1 (stereo not given) [Hexahydro-sila-difenidol hydrochloride, p-fluoro analog]",scaled lipid accumulation score,[2],0.956 (active)
O=C(c1ccc(F)cc1)C1CCN(CCCCc2ccccc2)CC1 [4-(4-Fluorobenzoyl)-1-(4-phenylbutyl)-piperidine oxalate],scaled lipid accumulation score,[2],0.378
CC1CCN(CCCC(=O)c2ccc(F)cc2)CC1 [Metylperon],scaled lipid accumulation score,[2],≤ 0
C[C@H]1[C@H](C)CC[C@]2(C(=O)O)CC[C@]3(C)C(=CC[C@@H]4[C@@]5(C)CC[C@H](O)C(C)(C)[C@@H]5CC[C@]43C)[C@H]12 [Ursolic Acid],scaled lipid accumulation score,[1],0.013
same,scaled lipid accumulation score,[2],≤ 0
C[C@H]1[C@H](C)CC[C@]2(C(=O)O)CC[C@]3(C)C(=CC[C@@H]4[C@@]5(C)CC[C@H](O)C(C)(C)[C@@H]5CC[C@]43C)[C@H]12 [Ursolic acid],scaled lipid accumulation score,,0.053
O=C1CC2(CCCC2)CC(=O)N1CCNCC1COc2ccccc2O1 (stereo not given),scaled lipid accumulation score,[2],≤ 0 and 0.017
CCCCC1C(=O)CCC2C(CC=CCCCC(=O)O)C(=O)CC12 (stereo not given) [Bicyclo Prostaglandin E2],scaled lipid accumulation score,[3],≤ 0
C=C(NC(=O)C(=C)NC(=O)c1csc(C2=N[C@@H]3c4csc(n4)[C@H]4NC(=O)c5csc(n5)[C@H]([C@](C)(O)[C@@H](C)O)NC(=O)[C@H]5CSC(=N5)/C(=C/C)NC(=O)[C@H]([C@@H](C)O)NC(=O)c5csc(n5)[C@]3(CC2)NC(=O)[C@H](C)NC(=O)C(=C)NC(=O)[C@H](C)NC(=O)[C@H]([C@@H](C)CC)N[C@@H]2C=Cc3c([C@H](C)O)cc(nc3[C@H]2O)C(=O)O[C@@H]4C)n1)C(N)=O [Thiostrepton],scaled lipid accumulation score,,1.19 (active)
COP(=O)(OC)OC(c1ccc(Cl)cc1)P(=O)(OC)OC (stereo not given),scaled lipid accumulation score,[2],≤ -0.001
COc1cc(C[C@H]2COC(=O)[C@@H]2Cc2ccc(O)c(OC)c2)ccc1O [Matairesinol],scaled lipid accumulation score,[3],≤ 0
CC1(C)CC(=O)c2c(ccc(C(=O)CC(N)CO)c2N)O1 (stereo not given),scaled lipid accumulation score,[2],1.03 (active)
CO/N=C(\C(=O)N[C@@H]1C(=O)N2C(C(=O)O)=C(CSc3nc(=O)c(O)nn3C)CS[C@H]12)c1csc(N)n1 [Ceftriaxone sodium trihydrate],scaled lipid accumulation score,library stock concentration: 3.1 mM,≤ 0
same,scaled lipid accumulation score,[2],≤ -0.027 and 0.254
CO/N=C(\C(=O)N[C@@H]1C(=O)N2C(C(=O)O)=C(CSc3nc(=O)c(O)nn3C)CS[C@H]12)c1csc(N)n1 [Ceftriaxone sodium],scaled lipid accumulation score,[2],≤ 0
N#Cc1c(-c2ccccc2)no[n+]1[O-] [Furoxan],scaled lipid accumulation score,library stock concentration: 26.7 mM,1 (active)
CCCCCC[C@@H]([C@@H](C)O)n1cnc2c(N)ncnc21 (racemic),scaled lipid accumulation score,library stock concentration: 18 mM,0.052
CC1(C)CCC(CN2CCN(c3ccc(C(=O)NS(=O)(=O)c4ccc(NCC5CCOCC5)c([N+](=O)[O-])c4)c(Oc4cnc5[nH]ccc5c4)c3)CC2)=C(c2ccc(Cl)cc2)C1,scaled lipid accumulation score,[1],≤ -0.009
same,scaled lipid accumulation score,[2],≤ 0
O=S(c1ccccc1)c1ccc2nnnn2n1 (stereo not given),scaled lipid accumulation score,[2],1.3 (active)
O=C1c2ccccc2-c2nc3nnnn3nc21 [PDK1/Akt/Flt Dual Pathway Inhibitor],scaled lipid accumulation score,[1],0.462
COC(=O)C1=CO[C@@H](O)[C@@H]2C(CO)=CC[C@H]12 [Genipin],scaled lipid accumulation score,[1],≤ 0
same,scaled lipid accumulation score,[2],0.019 and ≤ -0.028
CC(C)(C)C(=O)Oc1ccc(S(=O)(=O)Nc2ccccc2C(=O)NCC(=O)O)cc1 [Sivelestat sodium salt hydrate],scaled lipid accumulation score,[2],≤ -0.055
O=C(NOCC1CC1)c1cc(Br)c(F)c(F)c1Nc1ccc(I)cc1Cl,scaled lipid accumulation score,[2],≤ 0
c1ccc(C(O[C@@H]2CCCN(CCc3ccc4c(c3)OCO4)C2)c2ccccc2)cc1 [Zamifenacin fumarate],scaled lipid accumulation score,[2],0.194
NC(=O)C(c1ccccc1)(c1ccccc1)[C@@H]1CCN(CCc2ccc3c(c2)CCO3)C1,scaled lipid accumulation score,[2],0.413
CC(C)(C(=O)O)c1ccc(C(O)CCCN2CCC(C(O)(c3ccccc3)c3ccccc3)CC2)cc1 (stereo not given) [Fexofenadine HCl],scaled lipid accumulation score,,≤ 0
same,scaled lipid accumulation score,[1],≤ 0
same,scaled lipid accumulation score,[2],0.057
NC(=O)C(c1ccccc1)(c1ccccc1)[C@@H]1CCN(CCc2ccc3c(c2)CCO3)C1 [Darifenacin HBr],scaled lipid accumulation score,[1],≤ 0
CC(C)(C(=O)O)c1ccc(C(O)CCCN2CCC(C(O)(c3ccccc3)c3ccccc3)CC2)cc1 (stereo not given) [Fexofenadine hydrochloride],scaled lipid accumulation score,[2],≤ -0.07 and 0.008
OC(CCN1CCCC1)(c1ccccc1)C1CCCCC1 (stereo not given) [Procyclidine hydrochloride],scaled lipid accumulation score,,0.092
same,scaled lipid accumulation score,library stock concentration: 6.2 mM,0.569
same,scaled lipid accumulation score,[2],0.484
CC(C)(C(=O)O)c1ccc(C(O)CCCN2CCC(C(O)(c3ccccc3)c3ccccc3)CC2)cc1 (stereo not given),scaled lipid accumulation score,[2],≤ 0
Br.NC(=O)C(c1ccccc1)(c1ccccc1)[C@@H]1CCN(CCc2ccc3c(c2)CCO3)C1,scaled lipid accumulation score,[2],0.88 (active)
Br.NC(=O)C(c1ccccc1)(c1ccccc1)[C@@H]1CCN(CCc2ccc3c(c2)CCO3)C1 [Darifenacin HBr],scaled lipid accumulation score,[2],1.03 (active)
